“And” between values parts separate entries of the source, which are not always exact repeats. Identical values can stand only once. Inconclusive results are not listed. Where a call stands in place of a potency, no number is given. Some compounds were tested as several samples or in several runs, with calls that do not always agree. The source made the active and inactive calls. Unless noted, calls come from the whole dose curve; as a rule, active = well fitted curve in the direction sought with a large enough effect in the repeat runs; inconclusive = weak or mixed curves; inactive = no such curve, though single readings can be large; an effect the other way counts as inactive or inconclusive.
Columns and labels:
[1] = target: Acetylcholinesterase (Homo sapiens) (UniProt P22303); experiment: Acetylcholinesterase (AChE) small molecule antagonists: fluorescence cell-based qHTS assay (AID 1347398; calls by dose curve; note: nearly all actives have a fitted effect of over 50% in size); details: SH-SY5Y cells; Potency: AChE activity; series mostly up to 115 µM
In short: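 Homogeneous quantitative HTS format. SH-SY5Y cells seeded at 2,000 per well settle overnight at 37 C. Compound pretreatment runs 30 min (37 C, 5% CO2); substrate/probe mix then reacts 40 min at RT before reading 490/520 nm.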

[2] = target: Acetylcholinesterase (Homo sapiens) (UniProt P22303); experiment: Acetylcholinesterase (AChE) small molecule antagonists: enzyme-based qHTS assay with human liver microsomes (AID 1347399; calls by dose curve; note: nearly all actives have a fitted effect of over 60% in size); details: Potency: qHTS inhibition; series mostly up to 115 µM
In short: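 Recombinant human AChE (50 mU/mL in the enzyme mix) and human liver microsomes (0.25 mg/mL final) were preincubated with compound and NADPH (0.25 mg/mL final) for 30 min at 37 C. Acetylthiocholine/DTNB was then added; thiocholine was read colorimetrically after 10 min at room temperature.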

[3] = target: Cytochrome P450 2D6 (Homo sapiens) (UniProt P10635); experiment: Cytochrome P450 Family 2 Subfamily D Member 6 (CYP2D6) small molecule antagonists: luciferase reporter qHTS assay (AID 1671196); details: P450-Glo CYP2D6 enzyme assay, luciferin luminescence, 1 h; series mostly up to 115 µM; note: nearly all actives have a fitted effect of over 50% in size
In short: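 Room-temperature luminescent CYP2D6 activity assay: compound preincubated 10 min with enzyme–substrate mix, NADPH-initiated reaction 1 h, detection reagent 20 min before reading.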

[4] = target: Cytochrome P450 2C19 (Homo sapiens) (UniProt P33261); experiment: Cytochrome P450 Family 2 Subfamily C Member 19 (CYP2C19) small molecule antagonists: luciferase reporter qHTS assay (AID 1671197); details: P450-Glo CYP2C19 enzyme, luciferin luminescence, 1 h; series mostly up to 115 µM; note: nearly all actives have a fitted effect of over 65% in size
In short: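 Luminescent readout of CYP2C19 activity: luciferin product detected 20 min after adding detection reagent. Before that, compound and enzyme-substrate mix preincubated 10 min at room temperature; NADPH-regenerating system started a 1 h, 37C reaction. Ketoconazole as positive control.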

[5] = target: Cytochrome P450 2C9 (Homo sapiens) (UniProt P11712); experiment: Cytochrome P450 Family 2 Subfamily C Member 9 (CYP2C9) small molecule antagonists: luciferase reporter qHTS assay (AID 1671198); details: P450-Glo CYP2C9 enzyme assay, luciferin luminescence; series mostly up to 115 µM; note: nearly all actives have a fitted effect of over 50% in size
In short: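 Enzyme-substrate mix preincubated with compound 10 min at room temperature; reaction started with NADPH regeneration solution, 1 h 37C. Luminescent luciferin product read after 20 min detection reagent.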

[6] = target: Cytochrome P450 1A2 (Homo sapiens) (UniProt P05177); experiment: Cytochrome P450 Family 1 Subfamily A Member 2 (CYP1A2) small molecule antagonists: luciferase reporter qHTS assay (AID 1671199); details: P450-Glo CYP1A2 enzyme, luciferin luminescence, 1 h; series mostly up to 115 µM; note: nearly all actives have a fitted effect of over 50% in size
In short: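 Room-temperature CYP1A2 reaction with proluciferin substrate: compounds added from DMSO, 10 min preincubation, NADPH regeneration for 1 h. Luciferin detection reagent then added; luminescence recorded as RLU.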

[7] = target: Voltage-gated inwardly rectifying potassium channel KCNH2 (Homo sapiens) (UniProt Q12809); experiment: Human Ether-a-go-go-Related Gene (hERG) channel small molecule antagonists: fluorescence cell-based qHTS assay (AID 1671200); details: hERG-U2OS cells, FluxOR thallium flux fluorescence; series mostly up to 76.8 µM; note: nearly all actives have a fitted effect of over 50% in size
In short: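 Quantitative HTS in hERG-U2OS cells: thallium entry through the channel reports activity, read as continuous 480/540 nm fluorescence over 2 min after stimulus addition.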

[8] = target: Cytochrome P450 3A4 (Homo sapiens) (UniProt P08684); experiment: Cytochrome P450 Family 3 Subfamily A Member 4 (CYP3A4) small molecule antagonists: luciferase reporter qHTS assay (AID 1671201); details: P450-Glo CYP3A4 enzyme, luciferin luminescence, 1 h; series mostly up to 115 µM; note: nearly all actives have a fitted effect of over 50% in size
In short: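 Inhibition of CYP3A4 is measured as loss of light: the enzyme converts a proluciferin substrate to luciferin, detected luminescently. Reaction ran 1 h at room temperature with NADPH regeneration after a 10 min compound preincubation.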
Potency is the fitted concentration of half-maximal effect.

Sequence of Cytochrome P450 2D6 (Homo sapiens) (P10635 whole entry, looked up): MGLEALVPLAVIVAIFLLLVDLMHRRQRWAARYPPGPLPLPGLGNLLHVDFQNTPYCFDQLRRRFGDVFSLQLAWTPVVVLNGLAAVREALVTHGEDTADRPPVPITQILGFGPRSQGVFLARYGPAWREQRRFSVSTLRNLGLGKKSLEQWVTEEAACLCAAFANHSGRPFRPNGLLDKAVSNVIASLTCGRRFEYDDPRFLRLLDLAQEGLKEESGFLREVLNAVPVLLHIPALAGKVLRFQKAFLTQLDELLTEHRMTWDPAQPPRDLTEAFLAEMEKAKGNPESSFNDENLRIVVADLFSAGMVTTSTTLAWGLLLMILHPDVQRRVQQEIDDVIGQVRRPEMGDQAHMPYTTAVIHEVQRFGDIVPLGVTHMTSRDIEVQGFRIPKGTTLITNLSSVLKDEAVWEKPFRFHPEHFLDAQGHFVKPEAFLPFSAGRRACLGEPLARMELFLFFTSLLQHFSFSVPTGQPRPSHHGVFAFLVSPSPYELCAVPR
Sequence of Cytochrome P450 3A4 (Homo sapiens) (P08684 whole entry, looked up): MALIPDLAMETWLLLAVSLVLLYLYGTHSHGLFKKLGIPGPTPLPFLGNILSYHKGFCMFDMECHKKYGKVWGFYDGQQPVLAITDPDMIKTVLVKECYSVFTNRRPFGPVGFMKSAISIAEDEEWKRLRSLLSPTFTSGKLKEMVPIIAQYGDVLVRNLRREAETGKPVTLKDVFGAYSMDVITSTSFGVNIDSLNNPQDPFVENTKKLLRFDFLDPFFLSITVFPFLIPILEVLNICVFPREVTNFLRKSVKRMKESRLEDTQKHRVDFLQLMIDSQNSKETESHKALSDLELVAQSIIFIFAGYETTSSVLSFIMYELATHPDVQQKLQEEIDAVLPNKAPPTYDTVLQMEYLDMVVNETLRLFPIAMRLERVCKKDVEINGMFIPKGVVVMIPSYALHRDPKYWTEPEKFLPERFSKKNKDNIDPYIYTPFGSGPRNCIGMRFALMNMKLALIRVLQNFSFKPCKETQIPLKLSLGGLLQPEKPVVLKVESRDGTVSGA
Sequence of Acetylcholinesterase (Homo sapiens) (P22303 whole entry, looked up): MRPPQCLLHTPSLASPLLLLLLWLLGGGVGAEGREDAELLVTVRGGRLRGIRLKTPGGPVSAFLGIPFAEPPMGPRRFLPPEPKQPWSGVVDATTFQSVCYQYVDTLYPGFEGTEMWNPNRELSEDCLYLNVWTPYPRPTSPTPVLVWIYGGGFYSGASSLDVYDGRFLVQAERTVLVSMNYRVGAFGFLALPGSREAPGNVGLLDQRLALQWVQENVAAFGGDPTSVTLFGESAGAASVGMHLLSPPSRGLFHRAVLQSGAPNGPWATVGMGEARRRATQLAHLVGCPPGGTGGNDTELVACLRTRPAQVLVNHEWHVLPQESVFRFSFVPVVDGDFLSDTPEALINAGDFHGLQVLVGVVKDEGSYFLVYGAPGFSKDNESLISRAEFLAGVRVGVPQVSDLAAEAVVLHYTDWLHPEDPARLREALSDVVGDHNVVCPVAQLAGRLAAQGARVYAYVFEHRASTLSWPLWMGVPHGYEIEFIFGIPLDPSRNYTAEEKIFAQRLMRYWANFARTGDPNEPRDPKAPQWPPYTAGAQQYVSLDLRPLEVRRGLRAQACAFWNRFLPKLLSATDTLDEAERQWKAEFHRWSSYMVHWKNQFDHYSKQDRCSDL
Sequence of Cytochrome P450 2C9 (Homo sapiens) (P11712 whole entry, looked up): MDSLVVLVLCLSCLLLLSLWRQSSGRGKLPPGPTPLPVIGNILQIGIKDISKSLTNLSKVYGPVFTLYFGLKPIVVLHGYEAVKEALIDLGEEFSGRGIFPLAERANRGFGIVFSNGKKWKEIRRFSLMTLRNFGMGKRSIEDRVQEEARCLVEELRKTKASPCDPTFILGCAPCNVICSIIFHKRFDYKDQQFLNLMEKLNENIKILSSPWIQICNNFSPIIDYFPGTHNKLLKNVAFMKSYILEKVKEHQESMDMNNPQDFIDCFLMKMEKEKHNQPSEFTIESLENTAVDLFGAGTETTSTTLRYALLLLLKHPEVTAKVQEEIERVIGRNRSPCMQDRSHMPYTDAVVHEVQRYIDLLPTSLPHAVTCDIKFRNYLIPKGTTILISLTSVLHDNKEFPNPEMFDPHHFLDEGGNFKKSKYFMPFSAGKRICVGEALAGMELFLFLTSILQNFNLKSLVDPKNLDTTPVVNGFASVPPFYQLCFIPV
Sequence of Voltage-gated inwardly rectifying potassium channel KCNH2 (Homo sapiens) (Q12809 whole entry, looked up): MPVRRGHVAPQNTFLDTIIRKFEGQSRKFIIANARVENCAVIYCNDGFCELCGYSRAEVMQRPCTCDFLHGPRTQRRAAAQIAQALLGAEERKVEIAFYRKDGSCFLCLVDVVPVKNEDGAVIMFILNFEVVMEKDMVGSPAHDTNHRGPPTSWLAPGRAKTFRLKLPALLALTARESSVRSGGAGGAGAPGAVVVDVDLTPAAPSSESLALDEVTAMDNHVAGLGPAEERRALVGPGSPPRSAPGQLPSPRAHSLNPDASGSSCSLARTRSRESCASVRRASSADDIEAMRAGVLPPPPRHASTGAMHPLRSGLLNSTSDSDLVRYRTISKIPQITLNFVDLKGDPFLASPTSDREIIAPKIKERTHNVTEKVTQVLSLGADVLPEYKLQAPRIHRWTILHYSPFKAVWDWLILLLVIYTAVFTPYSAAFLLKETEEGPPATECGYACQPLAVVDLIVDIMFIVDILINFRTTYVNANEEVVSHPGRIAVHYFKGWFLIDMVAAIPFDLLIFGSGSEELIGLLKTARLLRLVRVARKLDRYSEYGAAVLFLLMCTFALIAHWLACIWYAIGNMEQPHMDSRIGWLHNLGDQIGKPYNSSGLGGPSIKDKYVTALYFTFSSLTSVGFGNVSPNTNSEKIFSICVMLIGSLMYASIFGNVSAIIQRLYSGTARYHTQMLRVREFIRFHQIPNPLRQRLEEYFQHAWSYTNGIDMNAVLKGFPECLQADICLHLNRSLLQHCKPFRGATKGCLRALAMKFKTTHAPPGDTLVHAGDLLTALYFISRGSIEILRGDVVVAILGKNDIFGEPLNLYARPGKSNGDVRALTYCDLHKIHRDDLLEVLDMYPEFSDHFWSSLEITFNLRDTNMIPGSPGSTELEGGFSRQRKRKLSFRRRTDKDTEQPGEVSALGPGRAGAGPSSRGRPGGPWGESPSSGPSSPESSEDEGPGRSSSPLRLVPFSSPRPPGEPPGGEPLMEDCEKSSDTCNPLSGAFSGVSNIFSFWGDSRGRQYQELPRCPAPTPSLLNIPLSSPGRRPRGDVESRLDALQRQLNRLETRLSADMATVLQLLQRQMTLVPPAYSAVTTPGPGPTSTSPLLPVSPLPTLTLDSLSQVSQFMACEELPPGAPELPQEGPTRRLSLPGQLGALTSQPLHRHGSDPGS
Sequence of Cytochrome P450 1A2 (Homo sapiens) (P05177 whole entry, looked up): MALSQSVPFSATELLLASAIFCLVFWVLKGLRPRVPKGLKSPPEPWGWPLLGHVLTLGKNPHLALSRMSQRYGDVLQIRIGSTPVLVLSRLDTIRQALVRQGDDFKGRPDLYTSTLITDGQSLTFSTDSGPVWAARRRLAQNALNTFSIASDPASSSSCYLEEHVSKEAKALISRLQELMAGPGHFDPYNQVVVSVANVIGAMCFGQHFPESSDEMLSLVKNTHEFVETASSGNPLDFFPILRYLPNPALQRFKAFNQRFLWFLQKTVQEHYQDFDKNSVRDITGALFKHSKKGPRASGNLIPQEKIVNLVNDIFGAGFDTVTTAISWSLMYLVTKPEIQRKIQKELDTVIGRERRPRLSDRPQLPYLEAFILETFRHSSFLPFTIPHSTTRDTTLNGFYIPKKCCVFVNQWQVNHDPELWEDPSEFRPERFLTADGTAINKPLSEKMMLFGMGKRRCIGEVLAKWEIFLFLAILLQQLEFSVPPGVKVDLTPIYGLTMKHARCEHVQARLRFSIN
Sequence of Cytochrome P450 2C19 (Homo sapiens) (P33261 whole entry, looked up): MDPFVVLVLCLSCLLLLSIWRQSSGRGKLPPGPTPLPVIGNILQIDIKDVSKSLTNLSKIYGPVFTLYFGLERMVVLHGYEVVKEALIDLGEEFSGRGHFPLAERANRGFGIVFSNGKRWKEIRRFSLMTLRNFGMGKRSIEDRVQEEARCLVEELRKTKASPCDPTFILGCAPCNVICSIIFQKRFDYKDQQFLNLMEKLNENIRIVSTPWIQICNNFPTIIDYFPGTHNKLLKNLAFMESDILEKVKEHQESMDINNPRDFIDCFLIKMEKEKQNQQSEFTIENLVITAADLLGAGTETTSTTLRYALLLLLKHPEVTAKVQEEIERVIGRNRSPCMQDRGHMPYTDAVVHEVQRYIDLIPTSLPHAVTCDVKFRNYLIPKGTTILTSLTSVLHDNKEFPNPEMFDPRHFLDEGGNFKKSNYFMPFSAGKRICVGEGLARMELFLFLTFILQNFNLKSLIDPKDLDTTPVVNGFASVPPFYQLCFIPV

SMILES | Potency [1] | Potency [2] | Potency [3] | Potency [4] | Potency [5] | Potency [6] | Potency [7] | Potency [8]
O=S(=O)(NS(=O)(=O)C(F)(F)F)C(F)(F)F | inactive | inactive | 0.447 µM (active) | 39.8 µM (active) | 6.31 µM (active) | 44.7 µM (active) | 38.8 µM (active) | 
CCCCN(CCCC)C(=S)S | inactive | inactive | 1.59 µM (active) | inactive |  |  |  | 
O=NN(CCO)CCO | inactive | inactive | inactive | 78.4 µM (active) | inactive | inactive | inactive | inactive
C[C@]12C/C(=C/O)C(=O)C[C@@H]1CC[C@@H]1[C@@H]2CC[C@@]2(C)[C@H]1CC[C@]2(C)O | inactive | inactive | inactive | inactive | 35.9 µM (active) and 27.5 µM (active) | inactive | inactive | 
CCN(CC)C(=S)S | inactive | inactive | inactive | 71.6 µM (active) and 50 µM (active) and inactive | 62.9 µM (active) and 31.7 µM (active) | 40.3 µM (active) | inactive | 
CC1(C)C(C=C(Cl)Cl)C1C(=O)OC(C#N)c1ccc(F)c(Oc2ccccc2)c1 (stereo unspecified) | inactive | inactive | 28.3 µM (active) | 10 µM (active) | 3.17 µM (active) | inactive | inactive | inactive
C[C@]12CC[C@H]3[C@@H](CCC4=CC(=O)CC[C@@H]43)[C@@H]1CC[C@@H]2OC(=O)CCc1ccco1 | inactive | inactive | inactive | inactive | 17.4 µM (active) | inactive | 10.7 µM (active) | 
CC(Cl)CCl (stereo unspecified) | inactive | inactive | inactive | 70.8 µM (active) | inactive | inactive | inactive | inactive
C=CCOC(=O)c1ccccc1N | inactive | inactive | 63.7 µM (active) | 25.4 µM (active) | 35.8 µM (active) | 7.15 µM (active) | inactive | 40.2 µM (active)
N#Cc1ccc(N(CC(N)=O)CC(F)(F)F)cc1C(F)(F)F | inactive | inactive | 31.7 µM (active) | 79.6 µM (active) | 35.6 µM (active) | 39.9 µM (active) | inactive | 
O=C(NC(=O)c1c(F)cccc1F)Nc1ccc(Oc2ccc(C(F)(F)F)cc2Cl)cc1F | inactive | inactive | inactive | inactive | 25.2 µM (active) | inactive | 34.7 µM (active) | inactive
CNC(=O)/C=C(\C)OP(=O)(OC)OC | 31.7 µM (active) | inactive | inactive | inactive | inactive | 28.3 µM (active) | inactive | inactive
CN1CCc2cc(Cl)c(O)cc2[C@H]2c3ccccc3CC[C@@H]21 | 21.9 µM (active) | inactive | 0.0078 µM (active) | inactive | inactive | inactive | 9.52 µM (active) | inactive
Nc1cc(Cl)ccc1Cl | inactive | inactive | inactive | inactive | inactive | 31.5 µM (active) | inactive | 
CN(C)C(=S)SSC(=S)N(C)C | 35.1 µM (active) and 39.9 µM (active) and 21.9 µM (active) | inactive | 89.4 µM (active) and inactive | 7 µM (active) and 6.33 µM (active) and 3.09 µM (active) | 9.89 µM (active) and 6.33 µM (active) and 2.19 µM (active) | 3.94 µM (active) and 4.48 µM (active) and 2.75 µM (active) | 43 µM (active) and 49 µM (active) | 39.4 µM (active)
O=C1C2(Cl)C3(Cl)C4(Cl)C(Cl)(Cl)C5(Cl)C3(Cl)C1(Cl)C5(Cl)C24Cl (stereo unspecified) | inactive | inactive | inactive | 622 nM (active) and 961 nM (active) | 5.55 µM (active) and 6.06 µM (active) | inactive | 12.1 µM (active) and 14.8 µM (active) | 2.78 µM (active) and 3.41 µM (active)
Clc1ccc(C2(Cn3cncn3)OCCO2)c(Cl)c1 | inactive | inactive | 63.3 µM (active) | 3.17 µM (active) | 17.8 µM (active) | 28.3 µM (active) | inactive | 0.502 µM (active)
CCC(C)c1cccc(C(C)CC)c1O (stereo unspecified) | inactive | inactive | inactive | inactive | 15.9 µM (active) | 22.4 µM (active) | inactive | 28.3 µM (active)
ClC(Cl)C(Cl)(Cl)Cl | inactive | inactive | inactive | inactive | inactive | 31.1 µM (active) | inactive | inactive
Nc1ccccc1-c1ccccc1 | inactive | inactive | 28.1 µM (active) | 35.4 µM (active) | 31.5 µM (active) | 35.4 µM (active) | inactive | 

SMILES | Potency [1] | Potency [2] | Potency [3] | Potency [4] | Potency [5] | Potency [6] | Potency [7] | Potency [8]
S=C=NCCc1ccccc1 | inactive | inactive | 11.3 µM (active) | 20.1 µM (active) | 17.9 µM (active) | 10.1 µM (active) | 15.5 µM (active) | 20.1 µM (active)
CCOP(=S)(OCC)SC(CCl)N1C(=O)c2ccccc2C1=O (stereo unspecified) | 10 µM (active) | 1.42 µM (active) | 39.9 µM (active) | 0.399 µM (active) | 1.12 µM (active) | 63.3 µM (active) | inactive | 1.59 µM (active)
O=[N+]([O-])c1ccccc1-c1ccccc1 | inactive | inactive | inactive | 35.6 µM (active) | 25.2 µM (active) | 1.59 µM (active) | inactive | inactive
COC(=O)/C=C(\C)OP(=O)(OC)OC | 1 µM (active) | 17.8 µM (active) | 31.7 µM (active) | 71 µM (active) | inactive | inactive | inactive | inactive
CNC(=O)Oc1cc(C)cc(C(C)C)c1 | 0.178 µM (active) | 5.03 µM (active) | 39.9 µM (active) | 20 µM (active) | inactive | 20 µM (active) | inactive | inactive
O=S1(=O)OCC2C(CO1)C1(Cl)C(Cl)=C(Cl)C2(Cl)C1(Cl)Cl (stereo unspecified) | inactive | inactive | inactive | 1.59 µM (active) | 15.9 µM (active) | 31.7 µM (active) | 17.4 µM (active) | 0.224 µM (active)
Cc1ccn2nc(S(=O)(=O)Nc3c(F)cccc3F)nc2n1 | inactive | inactive | inactive | inactive | 39.9 µM (active) | inactive | inactive | inactive
Nc1nc(N)nc(Cl)n1 | inactive | inactive | inactive | inactive | inactive | inactive | inactive | inactive
Clc1ccc(C(c2ccc(Cl)cc2)C(Cl)Cl)cc1 | inactive | inactive | 64.3 µM (active) | 181 nM (active) and 113 nM (active) | 5.11 µM (active) and 6.33 µM (active) | 6.43 µM (active) and 8.94 µM (active) | 24.9 µM (active) and 19.5 µM (active) | inactive
CC1=C2C[C@H]3[C@@H](CC=C4C[C@@H](O)CC[C@@]43C)[C@@H]2CC[C@]12O[C@@H]1C[C@H](C)CN[C@H]1[C@H]2C | inactive | inactive | inactive | inactive | inactive | inactive | inactive | inactive
COCCC#N | inactive | inactive | inactive | inactive | inactive | inactive | inactive | inactive
C=CC(=C)C | inactive | inactive | inactive | inactive | inactive | inactive | inactive | inactive
Oc1cccc(Cl)c1Cl | inactive | inactive | 56.6 µM (active) | 80 µM (active) | inactive | 35.7 µM (active) | inactive | inactive
CC#C[C@]1(O)CC[C@H]2[C@@H]3C[C@H](C)C4=CC(=O)CC[C@]4(C)[C@H]3CC[C@@]21C | inactive | inactive | inactive | 9.77 µM (active) | 17.4 µM (active) | inactive | inactive | 
C#CC1(O)CCCCC1 | inactive | inactive | inactive | inactive | inactive | inactive | inactive | inactive
CC(C)[C@@H](Nc1ccc(C(F)(F)F)cc1Cl)C(=O)OC(C#N)c1cccc(Oc2ccccc2)c1 (stereo partly specified) | inactive | inactive | inactive | 10.8 µM (active) | 6.09 µM (active) | inactive | inactive | 
COc1ccc2c(c1OC)C(=O)O[C@@H]2[C@H]1c2cc3c(cc2CCN1C)OCO3 | inactive | inactive | 35.2 µM (active) | 3.95 µM (active) | 5.58 µM (active) | 31.4 µM (active) | 21.7 µM (active) | 
CO/N=C(/C1=NOCCO1)c1ccccc1Oc1ncnc(Oc2ccccc2Cl)c1F | inactive | inactive | inactive | 7.96 µM (active) | 11.2 µM (active) | 25.2 µM (active) | inactive | 
CCC(OC(C)=O)C(CC(C)NC)(c1ccccc1)c1ccccc1 (stereo unspecified) | inactive | inactive | 14.3 µM (active) | 32 µM (active) | inactive | inactive | 8.78 µM (active) | 
